Holding throughout (parameters): scale not given: direction of the effect not stated beside the values
Assay [1] has as its target Protein translocase subunit SecA (Escherichia coli (strain K12)) (UniProt P10408). As to the kind of experiment: Assay to Identify E. coli SecA ATPase Inhibitors. The assay is classed as functional. The conditions noted are these: 30 µM.
For assay [2], the target named is T1, Ubiquitin-activating enzyme e1, putative (Leishmania donovani (strain BPK282A1)) (UniProt E9BSI1).
T1 sequence (whole entry): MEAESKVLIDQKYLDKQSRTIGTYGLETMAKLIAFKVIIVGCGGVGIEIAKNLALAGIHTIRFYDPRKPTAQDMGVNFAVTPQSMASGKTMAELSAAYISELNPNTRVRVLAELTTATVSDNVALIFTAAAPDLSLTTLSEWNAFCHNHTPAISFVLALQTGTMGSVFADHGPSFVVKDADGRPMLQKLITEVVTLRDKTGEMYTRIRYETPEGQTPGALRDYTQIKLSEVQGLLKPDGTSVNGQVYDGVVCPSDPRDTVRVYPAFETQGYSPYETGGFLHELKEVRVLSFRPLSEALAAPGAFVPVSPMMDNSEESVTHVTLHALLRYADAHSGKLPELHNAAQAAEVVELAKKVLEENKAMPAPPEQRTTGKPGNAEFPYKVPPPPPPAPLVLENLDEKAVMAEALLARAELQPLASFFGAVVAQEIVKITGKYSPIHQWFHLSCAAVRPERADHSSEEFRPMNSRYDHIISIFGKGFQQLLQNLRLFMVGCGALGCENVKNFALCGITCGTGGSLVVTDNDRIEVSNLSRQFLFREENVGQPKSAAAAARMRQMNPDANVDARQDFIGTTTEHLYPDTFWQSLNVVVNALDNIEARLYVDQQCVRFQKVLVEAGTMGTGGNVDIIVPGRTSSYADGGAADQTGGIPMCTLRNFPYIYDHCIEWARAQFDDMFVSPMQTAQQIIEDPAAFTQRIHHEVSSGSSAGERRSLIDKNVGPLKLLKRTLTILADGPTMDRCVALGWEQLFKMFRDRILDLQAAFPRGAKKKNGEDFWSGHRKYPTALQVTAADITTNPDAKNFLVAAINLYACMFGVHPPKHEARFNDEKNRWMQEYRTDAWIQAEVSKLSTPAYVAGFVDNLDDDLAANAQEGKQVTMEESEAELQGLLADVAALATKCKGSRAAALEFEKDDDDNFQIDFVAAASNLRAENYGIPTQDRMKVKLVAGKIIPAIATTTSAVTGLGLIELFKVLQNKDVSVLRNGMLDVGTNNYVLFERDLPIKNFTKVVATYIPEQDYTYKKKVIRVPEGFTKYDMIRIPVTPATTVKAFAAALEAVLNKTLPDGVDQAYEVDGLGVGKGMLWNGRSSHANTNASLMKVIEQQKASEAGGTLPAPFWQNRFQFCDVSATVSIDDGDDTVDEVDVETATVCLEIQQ
Nature of the assay: Leishmania donovani Ubiquitin Activating Enzyme (LdE1). The class given is functional. The conditions noted are these: 30 µM.

Assay [3] has as its target AMP-activated protein kinase, AMPK (Homo sapiens) (UniProt P54646+O43741+P54619+Q9UGJ0+Q9Y478+Q13131+Q9UGI9). As to the kind of experiment: AMP-dependent Kinase enzyme assay. An in vitro enzyme assay that detects ADP turnover that is directly proportional to AMPK activity. This uses naive AMPK that is activated during the assay with MK-8722. The assay is classed as functional. The conditions noted are these: 30 µM.

Assay [4] has as its target Sialic acid-binding Ig-like lectin 9 (Homo sapiens) (UniProt Q9Y336). As to the kind of experiment: Hs-Siglec9 ALPHAscreen SOP 20170721. Particulars: 10 µM. Background: Alpha assays give light when donor and acceptor beads are brought close together.
Assay [5] relates to Trypanosoma cruzi. As to the kind of experiment: Trypanosoma cruzi phosphomannomutase and mannose-1-phosphate guanylyltransferase assay. The class given is functional. Particulars: 10 µM.
For assay [6], the target named is T2, Arginase-2, mitochondrial (Homo sapiens) (UniProt P78540).
T2 sequence (whole entry): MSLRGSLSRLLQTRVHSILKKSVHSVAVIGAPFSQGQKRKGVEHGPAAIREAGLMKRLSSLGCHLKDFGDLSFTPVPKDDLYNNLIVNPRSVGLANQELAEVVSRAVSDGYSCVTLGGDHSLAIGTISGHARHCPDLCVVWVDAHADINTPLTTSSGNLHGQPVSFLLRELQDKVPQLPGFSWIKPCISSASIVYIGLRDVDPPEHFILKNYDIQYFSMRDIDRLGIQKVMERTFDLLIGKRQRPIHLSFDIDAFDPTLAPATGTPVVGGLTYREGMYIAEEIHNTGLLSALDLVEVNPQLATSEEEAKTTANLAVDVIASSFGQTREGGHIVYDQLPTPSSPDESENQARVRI
Nature of the assay: in vitro enzyme assay to detect the production of urea directly proportional to the activity of Arginase II. Further: in the data most compounds retested in dose-response had high values. The class given is functional. Particulars: 33.3 µM.

Assay [7] addresses T3, Proteasome subunit beta (Trypanosoma cruzi) (UniProt O96673).
T3 sequence (whole entry): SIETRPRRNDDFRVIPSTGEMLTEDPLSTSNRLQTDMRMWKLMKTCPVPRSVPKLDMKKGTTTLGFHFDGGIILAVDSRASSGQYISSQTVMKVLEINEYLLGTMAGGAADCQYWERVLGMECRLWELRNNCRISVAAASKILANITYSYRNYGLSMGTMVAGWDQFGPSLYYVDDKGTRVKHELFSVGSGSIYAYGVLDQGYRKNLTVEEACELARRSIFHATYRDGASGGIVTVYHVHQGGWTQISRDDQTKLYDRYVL
Nature of the assay: Trypanosoma cruzi proteasome chymotrypsin-like activity (TcProtChymo) assay. Further: in the data most compounds retested in dose-response had high values. The assay is classed as functional. The conditions noted are these: 9.37 µM.

Assay [8] is filed under the species Homo sapiens. Nature of the assay: To identify inhibition of the IFN signalling (Jak-Stat) pathway via expression of an eGFP reporter gene under the control of an IFN-stimulated response element (ISRE) containing MxA promoter. The assay is classed as functional. Particulars: 30 µM. For orientation: A reporter such as luciferase makes a cellular process visible.

Assay [9] has as its target T4, Tyrosyl-tRNA synthetase, putative (Trypanosoma cruzi (strain CL Brener)) (UniProt Q4DSP6).
T4 sequence (whole entry): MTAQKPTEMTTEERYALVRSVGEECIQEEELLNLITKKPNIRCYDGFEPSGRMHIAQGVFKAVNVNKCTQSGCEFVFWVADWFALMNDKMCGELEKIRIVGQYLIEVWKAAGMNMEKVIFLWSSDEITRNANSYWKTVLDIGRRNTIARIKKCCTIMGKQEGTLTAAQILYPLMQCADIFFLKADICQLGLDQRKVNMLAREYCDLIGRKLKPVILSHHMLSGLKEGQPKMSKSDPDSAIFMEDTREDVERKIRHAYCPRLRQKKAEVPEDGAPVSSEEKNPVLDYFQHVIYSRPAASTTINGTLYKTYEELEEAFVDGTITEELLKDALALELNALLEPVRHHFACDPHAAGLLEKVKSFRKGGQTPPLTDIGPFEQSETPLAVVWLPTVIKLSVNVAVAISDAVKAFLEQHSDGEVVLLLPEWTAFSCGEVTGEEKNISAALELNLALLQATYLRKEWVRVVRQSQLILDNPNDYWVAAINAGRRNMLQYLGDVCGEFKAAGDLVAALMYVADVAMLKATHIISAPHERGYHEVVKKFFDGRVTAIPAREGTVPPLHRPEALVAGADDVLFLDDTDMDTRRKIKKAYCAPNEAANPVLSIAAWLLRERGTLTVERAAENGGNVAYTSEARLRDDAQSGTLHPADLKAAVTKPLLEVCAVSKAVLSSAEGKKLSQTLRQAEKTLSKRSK
As to the kind of experiment: Trypanosoma cruzi tyrosyl tRNA synthetase (TcYRS) _High Tyrosine SOP. Further: in the data most compounds retested in dose-response had high values. The assay is classed as functional. Particulars: 30 µM.

Assay [10] addresses T4, Tyrosyl-tRNA synthetase, putative (Trypanosoma cruzi (strain CL Brener)). As to the kind of experiment: Trypanosoma cruzi tyrosyl tRNA synthetase (TcYRS) SOP. The class given is functional. The conditions noted are these: 30 µM.
For assay [11], the target named is Chromo domain-containing protein 1 (Saccharomyces cerevisiae (strain ATCC 204508 / S288c) (Baker's yeast)) (UniProt P32657). Nature of the assay: ScCHD-1 Enzyme Inhibition Assay. Further: in the data most compounds retested in dose-response had high values. The class given is functional. The conditions noted are these: 30 µM.
Chromo domain-containing protein 1 (Saccharomyces cerevisiae (strain ATCC 204508 / S288c) (Baker's yeast)), sequence (P32657 whole entry, the tested form may be a part): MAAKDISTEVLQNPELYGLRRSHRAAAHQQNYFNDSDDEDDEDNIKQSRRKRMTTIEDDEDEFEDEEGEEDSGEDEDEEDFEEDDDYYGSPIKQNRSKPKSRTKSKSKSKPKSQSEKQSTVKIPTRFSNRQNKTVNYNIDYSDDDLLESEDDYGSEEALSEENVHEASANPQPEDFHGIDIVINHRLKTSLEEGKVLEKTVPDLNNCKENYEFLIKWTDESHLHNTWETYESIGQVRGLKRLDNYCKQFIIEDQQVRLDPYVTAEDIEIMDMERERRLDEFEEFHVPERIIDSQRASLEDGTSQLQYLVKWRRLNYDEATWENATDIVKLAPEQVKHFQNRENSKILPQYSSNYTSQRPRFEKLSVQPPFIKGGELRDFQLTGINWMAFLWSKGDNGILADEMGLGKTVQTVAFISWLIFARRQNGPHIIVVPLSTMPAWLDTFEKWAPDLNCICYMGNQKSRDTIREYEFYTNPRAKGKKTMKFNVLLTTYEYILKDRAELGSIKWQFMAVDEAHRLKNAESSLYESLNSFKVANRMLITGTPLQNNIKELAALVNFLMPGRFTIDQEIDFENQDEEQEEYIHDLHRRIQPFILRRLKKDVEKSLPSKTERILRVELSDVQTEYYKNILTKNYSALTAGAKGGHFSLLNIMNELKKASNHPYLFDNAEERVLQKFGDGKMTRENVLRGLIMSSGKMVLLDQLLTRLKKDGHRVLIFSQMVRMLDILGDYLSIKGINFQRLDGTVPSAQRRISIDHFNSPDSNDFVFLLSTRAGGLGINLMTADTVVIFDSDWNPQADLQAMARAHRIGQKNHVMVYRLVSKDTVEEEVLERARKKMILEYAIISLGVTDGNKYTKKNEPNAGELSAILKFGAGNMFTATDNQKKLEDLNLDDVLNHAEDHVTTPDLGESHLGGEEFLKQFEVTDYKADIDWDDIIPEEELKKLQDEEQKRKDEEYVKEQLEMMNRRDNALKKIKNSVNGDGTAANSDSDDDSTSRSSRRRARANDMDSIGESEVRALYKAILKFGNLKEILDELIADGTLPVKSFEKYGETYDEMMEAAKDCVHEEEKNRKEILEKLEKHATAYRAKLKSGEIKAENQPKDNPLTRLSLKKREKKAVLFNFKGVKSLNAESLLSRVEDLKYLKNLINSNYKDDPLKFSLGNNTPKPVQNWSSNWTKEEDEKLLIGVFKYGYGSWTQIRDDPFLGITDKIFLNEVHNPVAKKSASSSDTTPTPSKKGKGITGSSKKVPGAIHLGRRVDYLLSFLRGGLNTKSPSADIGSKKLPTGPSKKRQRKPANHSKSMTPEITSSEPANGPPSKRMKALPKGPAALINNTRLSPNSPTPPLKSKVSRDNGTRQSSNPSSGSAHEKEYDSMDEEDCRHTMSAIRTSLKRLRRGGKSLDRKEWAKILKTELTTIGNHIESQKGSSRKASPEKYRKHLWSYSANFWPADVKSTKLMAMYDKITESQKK

For some of these results: Results with a measured potency or affinity are listed apart.

Protein translocase subunit SecA (Escherichia coli (strain K12)), sequence (P10408 whole entry): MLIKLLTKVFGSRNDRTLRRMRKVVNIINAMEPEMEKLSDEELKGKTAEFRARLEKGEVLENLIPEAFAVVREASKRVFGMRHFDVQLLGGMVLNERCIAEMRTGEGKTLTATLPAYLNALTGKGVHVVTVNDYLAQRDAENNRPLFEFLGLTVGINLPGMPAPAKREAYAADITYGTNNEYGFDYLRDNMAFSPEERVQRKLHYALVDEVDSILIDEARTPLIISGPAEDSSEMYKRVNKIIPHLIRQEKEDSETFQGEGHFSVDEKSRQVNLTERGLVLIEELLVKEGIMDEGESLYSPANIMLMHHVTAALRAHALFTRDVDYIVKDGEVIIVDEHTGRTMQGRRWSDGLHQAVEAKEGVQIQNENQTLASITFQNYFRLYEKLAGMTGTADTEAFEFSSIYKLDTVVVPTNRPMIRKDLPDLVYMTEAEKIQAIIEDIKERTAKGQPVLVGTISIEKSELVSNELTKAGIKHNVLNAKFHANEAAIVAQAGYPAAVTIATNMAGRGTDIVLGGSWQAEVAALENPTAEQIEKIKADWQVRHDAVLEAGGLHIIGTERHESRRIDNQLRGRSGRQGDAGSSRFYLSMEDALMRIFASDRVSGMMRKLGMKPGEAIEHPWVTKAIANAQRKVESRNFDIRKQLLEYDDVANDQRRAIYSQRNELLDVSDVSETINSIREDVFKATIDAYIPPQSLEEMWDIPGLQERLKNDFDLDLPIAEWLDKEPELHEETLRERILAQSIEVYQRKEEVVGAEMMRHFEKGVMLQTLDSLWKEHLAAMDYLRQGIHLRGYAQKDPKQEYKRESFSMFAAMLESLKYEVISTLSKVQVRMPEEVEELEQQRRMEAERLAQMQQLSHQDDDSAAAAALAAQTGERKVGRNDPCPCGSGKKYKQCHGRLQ
Sialic acid-binding Ig-like lectin 9 (Homo sapiens), sequence (Q9Y336 whole entry): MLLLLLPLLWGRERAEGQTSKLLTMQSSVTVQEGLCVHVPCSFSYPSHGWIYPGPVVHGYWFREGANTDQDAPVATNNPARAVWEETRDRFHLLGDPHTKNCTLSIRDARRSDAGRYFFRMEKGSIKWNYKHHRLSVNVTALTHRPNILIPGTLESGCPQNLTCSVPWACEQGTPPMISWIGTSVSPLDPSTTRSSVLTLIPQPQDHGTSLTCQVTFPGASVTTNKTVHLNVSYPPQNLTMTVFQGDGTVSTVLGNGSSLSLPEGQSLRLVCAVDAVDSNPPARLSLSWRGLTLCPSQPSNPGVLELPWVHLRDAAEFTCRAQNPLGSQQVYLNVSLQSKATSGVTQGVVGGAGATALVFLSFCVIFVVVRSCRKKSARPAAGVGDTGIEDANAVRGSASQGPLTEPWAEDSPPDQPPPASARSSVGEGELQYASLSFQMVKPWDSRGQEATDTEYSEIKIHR

Take `Cc1cnn(CC2CCCN2Cc2nccn2C)c1` (stereo not drawn): the Percent Effect in [1] was -3.05%; in [2] it was -16.5%; in [3], -3.78%; in [4] it was -0.409%; in assay [5] it was 3.59%; in assay [6], 1.5%. Moreover, the Percent Effect was 3.94% in [7]; 4.67% in assay [8]; 4.17% in [9]; 5.06% in assay [10]; -13.2% in assay [11].
With `Cc1nc(CN(Cc2ccccc2)C2CCS(=O)(=O)C2)oc1C` (stereo not drawn), the Percent Effect is -2.4% in assay [1]; 15.8% in assay [2]; -3.46% in assay [3]; 2.71% in assay [4]; 5.32% in [5]; -1.08% in assay [6]. Besides, the Percent Effect was 10.4% in assay [7]; -8.35% in assay [8]; 7.39% in [9]; 23.5% in assay [10]; -6.72% in [11].
Consider `Cc1nc(-c2ccccc2)n(CC(=O)NCC(C)C)n1`, for which the Percent Effect in assay [1] was -1.39%; in assay [2], 13.5%; in assay [3], -9.59%; in assay [4], -7.18%; in [5] it was -7.08%; in assay [6] it was -4.01%. In addition, the Percent Effect was 1.62% in [7]; 19.8% in assay [8]; 5.42% in assay [9]; 13.6% in assay [10]; -5.55% in assay [11].
Turning to `CCc1ccccc1-n1nnc(C(=O)O)c1-c1ccccn1`, the Percent Effect in [1] was -2.26%; in [2] it was 13.2%; in assay [3], 1.03%; in assay [4], -0.0352%; in assay [5], 1.85%; in assay [6], 1.18%. Further, the Percent Effect was 23.5% in [7]; -17.6% in assay [8]; 4.25% in assay [9]; 13% in [10]; -6.21% in assay [11].
As for `Cc1cc(NC(=O)CN2CCn3c(nnc3C3CC3)C2)n(C)n1`, the Percent Effect was -3.7% in [1]; -5.26% in assay [2]; 11.5% in assay [3]; -1.43% in assay [4]; -4.7% in [5]; 0% in assay [6]. Further, the Percent Effect in [7] is 4.84%; in [8], 21.3%; in assay [9], -0.49%; in [10], 0%; in [11], 3.45%.
Consider `CN(Cc1ccco1)C(=O)C1CSCN1C(=O)c1cccnc1` (stereo not drawn), for which the Percent Effect was -3.86% in assay [1]; 0% in [2]; 0.482% in assay [3]; 1.7% in [4]; 0.467% in assay [5]; -3.96% in [6]. The Percent Effect is 4.65% in [7]; -7.95% in assay [8]; -0.493% in assay [9]; 1.24% in assay [10]; -0.736% in assay [11].
Take `OCc1ccc(Cl)c(NCc2cccnc2)c1`: the Percent Effect in assay [1] was -4.1%; in assay [2], 0%; in [3], -0.207%; in assay [4], -4.73%; in assay [5], -1.85%; in assay [6] it was 2.37%. The Percent Effect is 2.01% in [7]; -2.65% in assay [8]; 0% in assay [9]; -5.2% in assay [10]; -6.29% in [11].
Take `CCc1nnc(CN2CCN(C(=O)c3cc4ccccc4[nH]3)CC2)o1`: the Percent Effect was -3% in [1]; -2.6% in [2]; 2.79% in [3]; 2.32% in [4]; 8.91% in assay [5]; -1.47% in assay [6]. The Percent Effect in [7] was 2.83%; in assay [8], -20%; in assay [9], 1.91%; in [10], 2.35%; in assay [11], -14.7%.

Source of the values: ChEMBL document CHEMBL3988442, “University of Dundee, Small-Polar-MMV Screening Library” (2021).
